# Reference: PubChem BioAssay
# Values without a mark were called inactive. Activity calls are given as the source filed them.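 Rule for the calls: active = inhibition of the reporter signal at or above 50%; inactive = inhibition below 50%.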
# Experiment: inhibitors of poly I:C-induced TLR3 signaling, primary screen, cell-based, poly I:C stimulus, luciferase, 10K MLSCN set (AID 602277)
# Conditions: HEK293-TLR3 RL24 IRF3 luciferase reporter, at 10 µM, hits give high values
row,Compound,inhibition
1,CC(=O)Nc1cc2c(nc1C)nc(C)n2Cc1ccc(Br)cc1,-9.25%
2,COc1ccc(C(C)N2CC34C=CC(O3)C(C(=O)OCC(C)C)C4C2=O)cc1 (stereo unspecified),23.7%
3,COc1ccc2nc3oc(C(=O)NC4CCN(Cc5ccccc5)CC4)cc3cc2c1,-53.8%
4,CN(C)c1ccc(-c2nn3c(-c4ccc(Cl)cc4Cl)nnc3s2)cc1,55.1% (active)
5,COc1ccc(S(=O)(=O)NC(C)C(=O)Nc2cccc(C(C)=O)c2)cc1 (stereo unspecified),15.3%
6,O=C(Nc1cccc2ccccc12)N1CCN(c2ccccc2)CC1,15.2%
7,O=c1ccc2cc3c([nH]c4ccc(Br)cc43)oc-2c1O,24.2%
8,CCCCSc1cc(C)nc2ncnn12,9.98%
9,CCN1C(=O)CC(N2CCC(Nc3ccc(F)cc3)CC2)C1=O (stereo unspecified),-6.01%
10,CCOc1ccccc1NC(=O)CCSc1nc2n[nH]c(C)c2c(=N)n1-c1ccccc1Cl,5.23%
11,c1ccc(-n2c(Sc3cnccn3)nnc2-c2cccs2)cc1,12.5%
12,C=C(C)Cn1c(N2CC(C)CC(C)C2)nc2c1c(=O)[nH]c(=O)n2C (stereo unspecified),41.2%
13,CCC1(C(=O)OC)NC(c2cccc(F)c2)C2C(=O)N(C)C(=O)C21 (stereo unspecified),30.6%
14,Cc1ccccc1-n1c(SCc2c(C)noc2C)nnc1-c1ccncc1,30.2%
15,COC(=O)C1=C(C)n2nnnc2NC1c1ccc(Cl)cc1 (stereo unspecified),10.6%
16,CCc1ccc(C2CC(c3ccccc3)n3ncnc3N2)cc1 (stereo unspecified),28.3%
